KB-V1 cytotox: kills drug-selected multidrug resistant KB-V1 cells. KB-V1 MDR cells viability, CellTiter-Glo, 72 h. Potency, µM (series often up to 46.1 µM), actives largely listed as cytotoxic. 3.4% of 400,000 active; further: nearly all actives have a fitted effect of over 60% in size
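In this primary screen, KB-V1 cells overexpressing P-gp are incubated with library compounds (lowest to highest concentration) for 72 h at 37 degrees C before a luminescent ATP viability read.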
HT1080 IDH1KD tx: kills HT-1080 cells with IDH1 knockdown; Potency, µM (top dose mostly 46.1 µM), without a hit: top-dose activity, negative = toxicity, hits mostly cytotoxic; HT-1080 IDH1 knockdown viability, ATP luminescence, 48 h; 2% of 360,000 active;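 further: 0% = DMSO wells and -100% = cell-free medium wells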
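% activity derives from luminescence (CellTiter-Glo), normalised to DMSO and no-cell wells. HT-1080-IDH1KD cells, 750/well, had 48 h compound exposure at 37 °C.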
DT40 TDP1 CPT: growth inhibition of DT40 Tdp1-/-;hTDP1 cells with camptothecin (screen for TDP1 inhibitors). chicken DT40 Tdp1-/-;hTDP1 cells + 20 nM CPT, ATP luminescence, 48 h. Potency, µM (doses to about 46.2 µM), without a hit: at the top dose activity change, negative = growth inhibition, actives largely listed as inhibitors. 12% of 420,000 active; further: nearly all actives have a fitted effect of over 55% in size
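Cell growth measured by CellTiter-Glo luminescence after a minimum 48 h, 37 C compound exposure with 20 nM CPT in Tdp1-knockout DT40 cells stably expressing hTDP1, seeded 400/well; qHTS titration format.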
KB-3-1 tox: kills parental KB-3-1 adenocarcinoma cells. Potency, µM (series often up to 46.1 µM), most hits filed as cytotoxic. 1.4% of 400,000 active. KB-3-1 viability, CellTiter-Glo ATP luminescence, 72 h; further: nearly all actives have a fitted effect of over 60% in size
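Cytotoxicity measured as CellTiter-Glo luminescence after 72 h at 37 C. Compound titrations were pinned onto drug-naive KB-3-1 parental adenocarcinoma cells grown in DMEM with 10% FBS, and normalized data fitted to concentration-response curves.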
HT1080-NT tox: kills 2HG-producing HT-1080-NT fibrosarcoma cells | HT-1080-NT fibrosarcoma viability, CellTiter-Glo ATP luminescence, 48 h | Potency, µM (series often up to 46.1 µM), for the others: at the top dose activity, negative = less viability, most hits filed as cytotoxic | 1.6% of 360,000 active;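 further: NT is the 2HG producing partner of a matched IDH1 knockdown line; 0% = DMSO-treated cells and -100% = media-only wells without cells; nearly all actives have a fitted effect of over 55% in size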
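Read-out is CellTiter-Glo luminescence after 10 minutes at room temperature, following 48 hours' compound treatment of HT-1080-NT cells (750 cells/well, RPMI, 5% FBS, 37 degrees C).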
DT40 TDP1 no CPT: qHTS for Inhibitors of human tyrosyl-DNA phosphodiesterase 1 (TDP1): qHTS in cells in absence of CPT. Potency, µM (series often up to 46.2 µM), without a hit: at the top dose activity change, negative = growth inhibition, hits mostly inhibitors. DT40 Tdp1-/- hTDP1 cells, no CPT, ATP luminescence, 48 h. 15% of 420,000 active; further: nearly all actives have a fitted effect of over 55% in size
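Stably hTDP1-transfected Tdp1-null chicken DT40 cells were treated with library compounds minus camptothecin and grown for at least 48 hr at 37 °C, after which cellular ATP was quantified by luminescence.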
Numbers without * were called inactive; i = inactive; ? = inconclusive; · = no result shown; [ ] = another dose, or the depositor's remark. The list is not random: actives were taken first. Their share in the collection is about 19%. The call rests on the fitted dose curve; in most records, active means well fitted curve in the direction sought with a large enough effect; inconclusive means small, poorly fitted or top-dose-only effect, or another doubt; inactive means no such curve, though single readings can be large; an effect the other way counts as inactive or inconclusive. Unless noted, on the % scale 0 is the no-effect control and ±100 the full control effect; potency means the concentration at half of the fitted maximal effect.

SMILES	KB-V1 cytotox	HT1080 IDH1KD tx	DT40 TDP1 CPT	KB-3-1 tox	HT1080-NT tox	DT40 TDP1 no CPT
O=C(Nc1cnccn1)c1cccc(C(F)(F)F)c1	i	2%	-9%	i	-3%	-15%
COc1ccc2ccc(OCC(=O)Nc3cc(C)on3)cc2c1	i	17%	-14%	i	10%[9.24 µM]	8%
COc1cc(NC(=O)COc2ccccc2C)ccc1NC(=O)c1ccco1	i	-12%	-3%	i	-20%	-3%
O=C(NCc1cccs1)c1nn(-c2ccccc2)nc1CO	·	·	-26%	·	·	?
COc1cc(/C=N/NC(=O)c2cc(-c3ccccc3)nc3ccccc23)ccc1O	i	?	?	i	-25%	?
CCOC(=O)c1c(C)c(C(=O)N2CCc3ccccc3C2)c(C)n1CC	?	?	?	i	?	26µM*
Cc1ccc(CNC(=O)c2cc(-c3ccc(Cl)cc3)on2)cc1	i	·	1%	i	·	-7%
CCCC[n+]1ccn(-c2nc3ccccc3nc2[N-]S(=O)(=O)c2ccc(Br)cc2)c1	i	12%	23%	i	25%	-9%
Cc1ccc(C)c(NC(=O)C(=O)NCCc2csc3nc(-c4ccccc4C)nn23)c1	?	·	?	?	·	18µM*
CC(C)c1ccc(NC(=O)C2CCCN2S(=O)(=O)c2ccc3nc(-c4ccccc4)[nH]c3c2)cc1 (centres undefined)	·	·	10µM*	·	·	7.3µM*
CCC1CCCCN1C(=O)c1ccc2nc(Cc3ccc(OC)cc3)oc2c1 (centres undefined)	i	4%	?	i	0%	?
CCC(C(=O)N1CCN(Cc2ccc3c(c2)OCO3)CC1)n1nnc2ccccc2c1=O (centres undefined)	?	2%	?	i	-4%	?
CC(C)(C)C(=O)NCCCc1nc2ccccc2n1CCCOc1ccc(Cl)cc1	16µM*	?	6.5µM*	?	?	8.2µM*
CCc1ccc(S(=O)(=O)c2cn(CC)c3cc(N4CCCCC4)c(F)cc3c2=O)cc1	i	·	?	i	·	?
CC(C)c1nc(SCC(=O)N2CCCCC2)c2c(=O)n(C)c(=O)n(C)c2n1	?	7%	?	i	0%	?
Nc1nonc1-c1nc2ccccc2n1CC(=O)Nc1cccc(C(F)(F)F)c1	·	·	?	·	·	13µM*
c1ccc(-c2ccc(C3=Nn4c(Cn5nnc6ccccc65)nnc4SC3)cc2)cc1	i	-9%	23µM*	i	-11%	?
Cc1cccc(NC(=O)CS(=O)(=O)c2cn(CC(=O)N3CCOCC3)c3ccccc23)c1	i	16%	0.52µM*	i	0%	2.3µM*
O=C(/C=C\Nc1ccc2c(c1)OCO2)c1cccs1	i	6.5µM*	0%	?	?	-19%
Cc1nc(N2CCN(S(=O)(=O)c3ccccc3)CC2)c2c3c(sc2n1)CC(C)CC3 (centres undefined)	?	12%	-23%	i	13%	?

Screens (PubChem)
